Experimental data as given in PubChem BioAssay (NCI).
Where “and” joins values, the source holds several entries; their conditions need not be identical. Identical values can stand only once. The panel holds about 79,000 compounds, 15% with a hit somewhere; the sample as a whole holds those more often. Some structures have more than one record in an assay (separate samples or runs), and their calls can disagree. Calls of active or inactive are those of the source. Rule as the data show it: active = growth inhibition above about 70%; inactive = the rest.

Columns and labels:
[1] = NCI Yeast Anticancer Drug Screen. Data for the rad50 strain (AID 155);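 also: 0% = growth of vehicle-only cultures of the same strain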; conditions: S. cerevisiae rad50 strain growth inhibition, stronger effect = higher value
How it was run: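 Readout: growth inhibition relative to vehicle-treated cultures. Compound exposure was carried out in a genetically defined yeast strain deficient in DNA damage repair.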

[2] = NCI Yeast Anticancer Drug Screen. Data for the mec2-1 strain (AID 157); conditions: S. cerevisiae mec2-1 strain, stronger effect = higher value
How it was run: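 Cells of the genetically defined mec2-1 yeast strain are incubated with test compound. Inhibition of growth is calculated against vehicle-treated controls.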

[3] = NCI Yeast Anticancer Drug Screen. Data for the sgs1 mgt1 strain (AID 161);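 also: 0% = growth of cultures given vehicle only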; conditions: S. cerevisiae sgs1 mgt1 strain, stronger effect = higher value
How it was run: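 Inhibition of yeast growth, normalised to vehicle-treated controls, is reported for a strain bearing genetic alterations in DNA damage repair.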

[4] = NCI Yeast Anticancer Drug Screen. Data for the cln2 rad14 strain (AID 165);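 also: 0% = growth equal to vehicle treated cultures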; conditions: S. cerevisiae cln2 rad14 strain, stronger effect = higher value
How it was run: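 The screen exposed genetically defined yeast (cln2 rad14) to test compounds and scored growth inhibition relative to vehicle-treated controls.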

[5] = NCI Yeast Anticancer Drug Screen. Data for the bub3 strain (AID 167); conditions: S. cerevisiae bub3 mutant strain, stronger effect = higher value
How it was run: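 Readout: yeast growth inhibition, expressed relative to vehicle-only wells. The test organism is a mutant strain from a panel with lesions in DNA repair or checkpoint genes.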

[6] = NCI Yeast Anticancer Drug Screen. Data for the mlh1 rad18 strain (AID 175); conditions: S. cerevisiae mlh1 rad18 strain growth inhibition, stronger effect = higher value
How it was run: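 Compound-treated yeast growth, normalised to vehicle controls. Strain bears defined DNA repair mutations.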

[7] = at 5.0 µM (retest, dose inferred, filed as 0.5)
[8] = at 50.0 µM (retest, dose inferred, filed as 5.0)

Measured: growth inhibition

Clc1ccc(/C=C/c2ccccn2)c(Cl)c1
inactive: [1]; [7] 3% | [1]; [8] 43% | [1]; at 50.0 µM -14.9% and 12.1% | [2]; [7] -3% | [2]; [8] 12% | [2]; at 50.0 µM 6.2% and 3.7% | [3]; [7] -2% | [3]; [8] 5% | [3]; at 50.0 µM -23.1% and 58% | [4]; [7] -6% | [4]; [8] -4% | [4]; at 50.0 µM -0.55% and 20.8% | [5]; [7] 51% | [5]; [8] 10% | [5]; at 50.0 µM -9.75% and 4% | [6]; [7] 1% | [6]; [8] 11% | [6]; at 50.0 µM -47.5% and 31%

CCCCC(O)CC (centres undefined)
inactive: [1]; [7] -6% | [1]; [8] 0% | [1]; at 50.0 µM -10% and 9.8% | [2]; [7] -8% | [2]; [8] -3% | [2]; at 50.0 µM -42.2% and 12.4% | [3]; [7] -2% | [3]; [8] 1% | [3]; at 50.0 µM 11.6% and 27.9% | [4]; [7] -3% | [4]; [8] -1% | [4]; at 50.0 µM 4.65% and 48.2% | [5]; [7] -6% | [5]; [8] 0% | [5]; at 50.0 µM -5.95% and 1.55% | [6]; [7] -4% | [6]; [8] 0% | [6]; at 50.0 µM 0.4% and -1.7%

COc1ccc(C2SC(N)=Nc3c2c(C)nn3C(=O)c2ccc(Cl)cc2)cc1OC (centres undefined)
inactive: [1]; [7] 6% | [1]; [8] 11% | [1]; at 50.0 µM -19.2% | [2]; [7] -10% | [2]; [8] -1% | [2]; at 50.0 µM 14.5% | [3]; [7] -7% | [3]; [8] 0% | [3]; at 50.0 µM 3.85% | [4]; [7] -21% | [4]; [8] 1% | [4]; at 50.0 µM 64.5% | [5]; [7] -18% | [5]; [8] 15% | [5]; at 50.0 µM 16.1% | [6]; [7] -8% | [6]; [8] -15% | [6]; at 50.0 µM -26.6%

Oc1c(Cl)c(Cl)c(Cl)c2ccccc12
active: [1]; [7] 84% | [1]; [8] 95% | [1]; at 50.0 µM 95.5% | [2]; [7] 79% | [2]; [8] 98% | [2]; at 50.0 µM 96.8% | [3]; at 50.0 µM 95.9% | [4]; [8] 94% | [5]; [7] 92% | [5]; [8] 93% | [5]; at 50.0 µM 91.2% | [6]; [7] 87% | [6]; [8] 98% | [6]; at 50.0 µM 96.7%
inactive: [3]; [7] 38% | [3]; [8] 34% | [4]; [7] 39% | [4]; at 50.0 µM 53.4%

OC(c1ccccc1)(c1ccccc1)c1ccccc1 (tested in a mixture with another compound)
2.55% (inactive) and 96.5% (active): [2]; at 50.0 µM
-1.85% (inactive) and 92.7% (active): [3]; at 50.0 µM
1.15% (inactive) and 95.4% (active): [5]; at 50.0 µM
inactive: [1]; [7] -5% | [2]; [7] -7% | [3]; [7] -3% | [4]; [7] -12% | [5]; [7] -7% | [6]; [7] -6%
active: [1]; [8] 94% | [2]; [8] 91% | [3]; [8] 90% | [4]; [8] 94% | [5]; [8] 96% | [6]; [8] 93%
10.7% (inactive) and 96.7% (active): [1]; at 50.0 µM
9.15% (inactive) and 94% (active): [6]; at 50.0 µM
-4.75% (inactive) and 95.2% (active): [4]; at 50.0 µM

C=C(C)C(=O)Oc1ccc(N=Nc2ccccc2)ccc1=O
active: [1]; [8] 89% | [1]; at 50.0 µM 95.3% | [2]; [8] 93% | [2]; at 50.0 µM 81% | [3]; [8] 93% | [3]; at 50.0 µM 93% | [4]; [8] 77% | [5]; [8] 86% | [5]; at 50.0 µM 81.8% | [6]; [8] 96% | [6]; at 50.0 µM 94.5%
inactive: [1]; [7] 2% | [2]; [7] 5% | [3]; [7] 6% | [4]; [7] 4% | [4]; at 50.0 µM 59.9% | [5]; [7] -2% | [6]; [7] 12%

CCOC(=O)/C(=C/c1ccc(OC)c(OC)c1)C(=O)c1ccccc1
active: [1]; at 50.0 µM 74.7% | [4]; [8] 71% | [4]; at 50.0 µM 72.5% | [5]; [8] 92% | [5]; at 50.0 µM 78.4% | [6]; [8] 80%
inactive: [1]; [7] 12% | [1]; [8] 49% | [2]; [7] -19% | [2]; [8] 66% | [2]; at 50.0 µM 68% | [3]; [7] 2% | [3]; [8] 65% | [3]; at 50.0 µM 64.7% | [4]; [7] 27% | [5]; [7] 27% | [6]; [7] -7% | [6]; at 50.0 µM 56.5%

Cc1ccnc2c1c(=O)c1ccccc1n2C
inactive: [1]; [7] 0% | [2]; [7] 4% | [2]; [8] 28% | [2]; at 50.0 µM 60.2% | [3]; [7] -2% | [3]; [8] 35% | [3]; at 50.0 µM 68.9% | [4]; [7] -6% | [4]; [8] -3% | [4]; at 50.0 µM 46.2% | [5]; [7] -1% | [5]; [8] 12% | [6]; [7] 3% | [6]; [8] 55%
active: [1]; [8] 86% | [1]; at 50.0 µM 79.1% | [5]; at 50.0 µM 71.6% | [6]; at 50.0 µM 74.3%
